From ChEMBL document CHEMBL2218924, “A broad activity screen in support of a chemogenomic map for kinase signalling research and drug discovery” (Biochem J, 2013)

Columns and labels:
[1] = target: Serine/threonine-protein kinase PLK3 (Homo sapiens) (UniProt Q9H4B4); conditions: at 1 µM
[2] = target: Serine/threonine-protein kinase PLK3 (Homo sapiens) (UniProt Q9H4B4); conditions: at 10 µM
[3] = target: T1, cAMP-dependent protein kinase catalytic subunit PRKX (Homo sapiens) (UniProt P51817); conditions: at 1 µM
T1 sequence (whole entry): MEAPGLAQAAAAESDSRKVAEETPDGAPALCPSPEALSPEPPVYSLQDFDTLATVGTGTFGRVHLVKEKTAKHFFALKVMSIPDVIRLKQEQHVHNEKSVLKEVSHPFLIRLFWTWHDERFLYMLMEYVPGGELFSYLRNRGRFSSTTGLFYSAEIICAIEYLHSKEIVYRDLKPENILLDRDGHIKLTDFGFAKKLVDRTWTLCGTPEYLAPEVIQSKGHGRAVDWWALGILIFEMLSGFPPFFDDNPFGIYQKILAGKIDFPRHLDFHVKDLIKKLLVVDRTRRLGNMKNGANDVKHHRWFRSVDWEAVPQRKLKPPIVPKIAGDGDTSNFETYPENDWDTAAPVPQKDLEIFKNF

[4] = target: T1, cAMP-dependent protein kinase catalytic subunit PRKX (Homo sapiens); conditions: at 10 µM
[5] = target: Protein-tyrosine kinase 2-beta (Homo sapiens) (UniProt Q14289); conditions: at 10 µM
[6] = target: Receptor-interacting serine/threonine-protein kinase 2 (Homo sapiens) (UniProt O43353); conditions: at 1 µM
[7] = target: Receptor-interacting serine/threonine-protein kinase 2 (Homo sapiens) (UniProt O43353); conditions: at 10 µM
[8] = target: Rho-associated protein kinase 2 (Homo sapiens) (UniProt O75116); conditions: at 1 µM
[9] = target: Rho-associated protein kinase 2 (Homo sapiens) (UniProt O75116); conditions: at 10 µM
[10] = target: Proto-oncogene tyrosine-protein kinase receptor Ret (Homo sapiens) (UniProt P07949); conditions: at 1 µM
[11] = target: Proto-oncogene tyrosine-protein kinase receptor Ret (Homo sapiens) (UniProt P07949); conditions: at 10 µM
[12] = target: Macrophage-stimulating protein receptor (Homo sapiens) (UniProt Q04912); conditions: at 10 µM
[13] = target: T2, Tyrosine-protein kinase receptor TYRO3 (Homo sapiens) (UniProt Q06418); conditions: at 1 µM
T2 sequence (whole entry): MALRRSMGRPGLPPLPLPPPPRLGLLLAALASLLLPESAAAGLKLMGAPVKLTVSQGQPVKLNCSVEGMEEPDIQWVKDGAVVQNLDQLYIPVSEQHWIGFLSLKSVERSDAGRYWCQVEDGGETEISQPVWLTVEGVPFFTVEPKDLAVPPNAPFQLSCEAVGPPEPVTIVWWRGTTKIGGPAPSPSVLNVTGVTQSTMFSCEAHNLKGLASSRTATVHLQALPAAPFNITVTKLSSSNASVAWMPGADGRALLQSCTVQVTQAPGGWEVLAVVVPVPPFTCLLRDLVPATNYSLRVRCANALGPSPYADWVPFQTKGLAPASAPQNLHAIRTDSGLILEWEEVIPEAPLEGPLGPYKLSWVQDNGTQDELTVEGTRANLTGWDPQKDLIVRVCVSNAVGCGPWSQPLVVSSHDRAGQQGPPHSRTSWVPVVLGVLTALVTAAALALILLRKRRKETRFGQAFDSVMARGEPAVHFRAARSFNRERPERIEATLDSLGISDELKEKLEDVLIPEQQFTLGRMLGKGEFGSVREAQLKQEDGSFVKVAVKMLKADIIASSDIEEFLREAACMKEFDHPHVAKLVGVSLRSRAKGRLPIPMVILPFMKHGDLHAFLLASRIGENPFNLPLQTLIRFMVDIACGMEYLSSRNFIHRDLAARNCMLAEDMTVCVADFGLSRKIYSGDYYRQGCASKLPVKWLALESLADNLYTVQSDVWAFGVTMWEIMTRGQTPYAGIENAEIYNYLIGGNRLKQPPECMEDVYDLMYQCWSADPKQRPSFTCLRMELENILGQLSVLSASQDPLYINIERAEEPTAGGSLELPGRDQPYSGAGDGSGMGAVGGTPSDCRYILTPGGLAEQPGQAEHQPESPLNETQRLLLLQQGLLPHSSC

[14] = target: T2, Tyrosine-protein kinase receptor TYRO3 (Homo sapiens); conditions: at 10 µM
[15] = target: Protein-tyrosine kinase 2-beta (Homo sapiens) (UniProt Q14289); conditions: at 1 µM
[16] = target: Rho-associated protein kinase 1 (Homo sapiens) (UniProt Q13464); conditions: at 10 µM
[17] = target: Macrophage-stimulating protein receptor (Homo sapiens) (UniProt Q04912); conditions: at 1 µM
[18] = target: Proto-oncogene tyrosine-protein kinase ROS (Homo sapiens) (UniProt P08922); conditions: at 1 µM
[19] = target: Proto-oncogene tyrosine-protein kinase ROS (Homo sapiens) (UniProt P08922); conditions: at 10 µM
[20] = target: Rho-associated protein kinase 1 (Homo sapiens) (UniProt Q13464); conditions: at 1 µM

Serine/threonine-protein kinase PLK3 (Homo sapiens), sequence (Q9H4B4 whole entry, looked up): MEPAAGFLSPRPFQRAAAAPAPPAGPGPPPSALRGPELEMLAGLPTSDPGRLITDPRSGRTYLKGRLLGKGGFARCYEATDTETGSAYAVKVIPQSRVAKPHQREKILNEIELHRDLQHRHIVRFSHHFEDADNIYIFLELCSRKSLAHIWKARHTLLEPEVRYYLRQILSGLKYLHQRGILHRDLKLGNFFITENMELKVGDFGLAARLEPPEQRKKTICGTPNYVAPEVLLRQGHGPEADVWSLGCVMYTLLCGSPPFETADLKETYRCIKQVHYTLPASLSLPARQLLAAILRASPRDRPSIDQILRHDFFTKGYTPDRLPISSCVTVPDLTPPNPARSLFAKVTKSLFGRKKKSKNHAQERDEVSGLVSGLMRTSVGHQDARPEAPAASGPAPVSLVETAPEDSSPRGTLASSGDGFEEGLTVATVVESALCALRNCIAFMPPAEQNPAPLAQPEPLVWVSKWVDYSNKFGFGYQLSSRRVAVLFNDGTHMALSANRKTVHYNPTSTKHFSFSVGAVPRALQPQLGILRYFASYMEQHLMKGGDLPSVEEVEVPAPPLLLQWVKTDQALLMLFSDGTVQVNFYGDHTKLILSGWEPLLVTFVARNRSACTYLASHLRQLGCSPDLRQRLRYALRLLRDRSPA
Receptor-interacting serine/threonine-protein kinase 2 (Homo sapiens), sequence (O43353 whole entry): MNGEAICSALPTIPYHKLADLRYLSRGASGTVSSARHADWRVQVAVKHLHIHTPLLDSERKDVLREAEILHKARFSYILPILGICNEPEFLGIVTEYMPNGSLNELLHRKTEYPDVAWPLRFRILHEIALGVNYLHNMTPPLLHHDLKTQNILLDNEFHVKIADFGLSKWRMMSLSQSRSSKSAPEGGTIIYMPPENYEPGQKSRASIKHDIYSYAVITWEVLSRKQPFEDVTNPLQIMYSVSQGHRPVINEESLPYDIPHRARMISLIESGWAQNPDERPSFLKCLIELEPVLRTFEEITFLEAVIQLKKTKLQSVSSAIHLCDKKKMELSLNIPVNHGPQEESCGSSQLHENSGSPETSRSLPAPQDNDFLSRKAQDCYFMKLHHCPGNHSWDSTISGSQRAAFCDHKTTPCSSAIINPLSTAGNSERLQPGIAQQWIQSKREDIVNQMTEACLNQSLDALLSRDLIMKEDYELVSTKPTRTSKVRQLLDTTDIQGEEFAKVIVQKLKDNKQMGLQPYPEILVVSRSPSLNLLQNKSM
Macrophage-stimulating protein receptor (Homo sapiens), sequence (Q04912 25-304 limits assumed): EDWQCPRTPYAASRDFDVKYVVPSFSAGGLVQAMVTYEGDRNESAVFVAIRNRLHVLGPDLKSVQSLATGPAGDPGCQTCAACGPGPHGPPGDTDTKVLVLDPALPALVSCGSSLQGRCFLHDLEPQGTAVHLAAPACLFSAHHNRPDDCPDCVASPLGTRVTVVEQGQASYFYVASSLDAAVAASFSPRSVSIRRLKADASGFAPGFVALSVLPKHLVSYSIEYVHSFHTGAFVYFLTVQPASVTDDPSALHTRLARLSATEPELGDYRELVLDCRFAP
Macrophage-stimulating protein receptor (Homo sapiens), sequence (Q04912 310-1400 limits assumed): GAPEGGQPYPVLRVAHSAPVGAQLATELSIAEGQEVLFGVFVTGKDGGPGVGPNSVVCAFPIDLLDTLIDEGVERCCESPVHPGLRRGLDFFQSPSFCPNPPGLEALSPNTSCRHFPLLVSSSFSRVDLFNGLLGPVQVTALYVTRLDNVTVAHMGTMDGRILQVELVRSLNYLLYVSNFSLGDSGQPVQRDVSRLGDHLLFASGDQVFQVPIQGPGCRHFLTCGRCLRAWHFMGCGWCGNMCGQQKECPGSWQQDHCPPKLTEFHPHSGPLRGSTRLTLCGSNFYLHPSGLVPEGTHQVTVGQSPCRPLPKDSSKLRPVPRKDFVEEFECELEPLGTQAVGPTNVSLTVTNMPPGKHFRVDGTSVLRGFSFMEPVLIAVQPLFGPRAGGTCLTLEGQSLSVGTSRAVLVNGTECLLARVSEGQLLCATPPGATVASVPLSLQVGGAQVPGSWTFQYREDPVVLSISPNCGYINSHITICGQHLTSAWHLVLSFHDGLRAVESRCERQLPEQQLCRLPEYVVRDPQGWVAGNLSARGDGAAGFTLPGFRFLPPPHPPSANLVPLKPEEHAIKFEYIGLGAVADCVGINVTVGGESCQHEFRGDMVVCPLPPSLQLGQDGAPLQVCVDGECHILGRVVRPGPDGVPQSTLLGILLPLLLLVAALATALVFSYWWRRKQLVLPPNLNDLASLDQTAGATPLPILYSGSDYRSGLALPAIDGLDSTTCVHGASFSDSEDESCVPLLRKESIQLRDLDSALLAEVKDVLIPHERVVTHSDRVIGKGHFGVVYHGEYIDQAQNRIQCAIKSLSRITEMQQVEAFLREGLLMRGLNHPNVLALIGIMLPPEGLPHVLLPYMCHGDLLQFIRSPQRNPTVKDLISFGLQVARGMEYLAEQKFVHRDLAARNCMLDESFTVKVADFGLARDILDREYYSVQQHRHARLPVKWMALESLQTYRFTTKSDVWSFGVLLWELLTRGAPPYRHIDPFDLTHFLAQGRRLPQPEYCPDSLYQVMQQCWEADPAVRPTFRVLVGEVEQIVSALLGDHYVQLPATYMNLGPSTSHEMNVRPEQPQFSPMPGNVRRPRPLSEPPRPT
Proto-oncogene tyrosine-protein kinase receptor Ret (Homo sapiens), sequence (P07949 whole entry): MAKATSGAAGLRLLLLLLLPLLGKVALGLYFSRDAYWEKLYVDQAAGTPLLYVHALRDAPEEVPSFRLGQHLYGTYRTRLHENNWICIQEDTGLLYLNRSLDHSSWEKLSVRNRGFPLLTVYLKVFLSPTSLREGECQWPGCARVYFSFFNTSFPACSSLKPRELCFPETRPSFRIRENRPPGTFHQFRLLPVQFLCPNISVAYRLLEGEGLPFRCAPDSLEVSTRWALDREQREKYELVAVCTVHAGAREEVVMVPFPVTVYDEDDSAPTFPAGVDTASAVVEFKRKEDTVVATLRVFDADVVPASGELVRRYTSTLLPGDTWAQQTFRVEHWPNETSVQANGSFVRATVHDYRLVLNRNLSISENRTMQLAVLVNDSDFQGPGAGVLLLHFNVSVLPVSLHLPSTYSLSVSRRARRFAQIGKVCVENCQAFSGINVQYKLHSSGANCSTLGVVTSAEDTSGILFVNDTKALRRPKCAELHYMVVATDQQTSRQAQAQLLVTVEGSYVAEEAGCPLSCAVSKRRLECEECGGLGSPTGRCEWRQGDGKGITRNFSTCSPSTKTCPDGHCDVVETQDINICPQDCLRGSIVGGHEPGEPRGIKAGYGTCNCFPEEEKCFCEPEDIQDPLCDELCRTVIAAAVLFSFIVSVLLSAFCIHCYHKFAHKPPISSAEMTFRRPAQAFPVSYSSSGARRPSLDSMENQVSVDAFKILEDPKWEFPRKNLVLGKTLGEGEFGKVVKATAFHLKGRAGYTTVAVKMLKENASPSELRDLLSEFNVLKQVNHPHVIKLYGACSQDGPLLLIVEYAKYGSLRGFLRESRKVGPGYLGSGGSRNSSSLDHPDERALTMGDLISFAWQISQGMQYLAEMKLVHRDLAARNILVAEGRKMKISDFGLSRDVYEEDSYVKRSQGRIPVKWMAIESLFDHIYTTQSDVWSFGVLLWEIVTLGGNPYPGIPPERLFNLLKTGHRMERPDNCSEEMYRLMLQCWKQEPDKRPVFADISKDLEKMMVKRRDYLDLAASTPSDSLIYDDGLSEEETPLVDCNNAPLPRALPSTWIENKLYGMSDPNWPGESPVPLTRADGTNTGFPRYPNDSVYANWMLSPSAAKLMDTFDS
Protein-tyrosine kinase 2-beta (Homo sapiens), sequence (Q14289 whole entry, looked up): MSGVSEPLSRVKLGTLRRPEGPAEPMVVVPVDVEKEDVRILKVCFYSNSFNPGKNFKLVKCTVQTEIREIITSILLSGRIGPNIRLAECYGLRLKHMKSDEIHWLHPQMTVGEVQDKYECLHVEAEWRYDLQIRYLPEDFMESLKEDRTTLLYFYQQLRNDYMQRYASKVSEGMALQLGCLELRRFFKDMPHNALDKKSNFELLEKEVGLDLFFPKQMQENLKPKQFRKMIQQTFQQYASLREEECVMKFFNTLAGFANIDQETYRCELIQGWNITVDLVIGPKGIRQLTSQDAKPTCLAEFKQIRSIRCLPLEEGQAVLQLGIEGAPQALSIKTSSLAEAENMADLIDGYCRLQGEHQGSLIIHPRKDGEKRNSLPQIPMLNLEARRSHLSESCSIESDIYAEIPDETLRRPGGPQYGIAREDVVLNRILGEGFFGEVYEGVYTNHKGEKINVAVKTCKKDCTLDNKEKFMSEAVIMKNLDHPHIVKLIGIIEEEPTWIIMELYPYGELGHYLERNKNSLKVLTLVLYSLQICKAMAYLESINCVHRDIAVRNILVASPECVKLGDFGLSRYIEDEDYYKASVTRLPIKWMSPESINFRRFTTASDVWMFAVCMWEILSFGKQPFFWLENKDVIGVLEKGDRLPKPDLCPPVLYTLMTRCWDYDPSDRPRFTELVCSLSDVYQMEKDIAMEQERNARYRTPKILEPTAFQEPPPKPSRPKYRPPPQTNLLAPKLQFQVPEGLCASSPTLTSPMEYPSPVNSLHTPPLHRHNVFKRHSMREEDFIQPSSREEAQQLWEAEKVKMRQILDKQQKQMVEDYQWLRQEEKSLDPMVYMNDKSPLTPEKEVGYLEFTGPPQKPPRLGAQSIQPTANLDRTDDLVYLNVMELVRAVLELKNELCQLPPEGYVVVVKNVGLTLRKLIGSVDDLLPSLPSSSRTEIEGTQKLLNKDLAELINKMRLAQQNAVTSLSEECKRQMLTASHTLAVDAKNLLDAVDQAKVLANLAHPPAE

| Structure (SMILES) | residual activity [1] | residual activity [2] [%] | residual activity [3] [%] | residual activity [4] [%] | residual activity [5] [%] | residual activity [6] [%] | residual activity [7] [%] | residual activity [8] [%] | residual activity [9] [%] | residual activity [10] [%] | residual activity [11] [%] | residual activity [12] [%] | residual activity [13] [%] | residual activity [14] [%] | residual activity [15] [%] | residual activity [16] [%] | residual activity [17] [%] | residual activity [18] [%] | residual activity [19] [%] | residual activity [20] [%] |
| --- | --- | --- | --- | --- | --- | --- | --- | --- | --- | --- | --- | --- | --- | --- | --- | --- | --- | --- | --- | --- |
| Nc1ncnc2c1cnn2-c1ccccc1 | 93% (inactive) | 95 | 94 | 91 | 97 | 93 | 67 | 92 | 66 | 101 | 91 | 80 | 90 | 93 |  |  |  |  |  |  |
| O=C(c1ccccc1)c1ccc(N2CCOCC2)cc1O | 91% (inactive) | 88 | 86 | 94 |  | 99 | 87 |  | 90 | 94 | 100 | 99 |  |  | 130 | 121 | 90 | 96 | 98 |  |
| O=C1Cc2c([nH]c3ccc([N+](=O)[O-])cc23)-c2ccccc2N1 | 107% (inactive) |  | 81 | 53 | 38 | 53 | 23 |  |  | 103 | 79 | 108 |  |  | 45 |  | 100 |  |  | 107 |
| Cn1sc(=O)n(Cc2ccccc2)c1=O |  | 89 | 76 | 87 |  | 92 | 86 | 91 | 83 | 94 | 94 | 75 |  |  |  |  | 81 | 79 | 80 |  |
| O=C(CCCc1ccc(-c2ccccc2F)cc1)Nc1ccc(O)cc1 | 99% (inactive) | 98 | 100 | 101 | 104 | 94 | 95 | 106 | 96 | 91 | 86 | 92 | 102 | 102 | 105 | 100 | 85 | 103 | 100 | 107 |
| O=C1Cc2c([nH]c3ccc(Br)cc23)-c2ccccc2N1 | 95% (inactive) | 83 |  |  | 58 | 49 | 22 |  |  |  | 72 | 77 |  | 83 | 89 |  | 72 |  |  |  |
| CC(C)c1nn(-c2c(Cl)cccc2Cl)c2nc(Cc3ccc(OCCO)cc3)[nH]c(=O)c12 | 103% (inactive) | 96 | 94 | 87 | 99 | 90 | 83 | 98 | 96 | 103 | 92 | 92 | 103 | 104 | 109 |  | 88 | 106 | 88 |  |
| CSc1nc(-c2ccc(F)cc2)c(-c2ccnc(NC(C)c3ccccc3)c2)[nH]1 (stereo not drawn) | 91% (inactive) | 90 | 87 | 58 | 85 | 75 | 30 | 101 | 96 | 66 | 28 | 83 | 100 | 99 |  | 96 | 98 |  |  |  |
